Activity calls are given as the source filed them. The calls were made as follows: active = hit-call score of the fitted dose curve at least 0.9, where 1 is the maximum; inactive = score below 0.9.

The assay concerns the target human DYRK1A CMGC Kinase, DYRK1A (gene 1859) (UniProt Q13627). Nature of the assay: ERF_FR_ENZ_hDYRK1A: Eurofins (ERF) Enzymatic Radiometric [Km ATP] KinaseProfiler LeadHunter Assay for human DYRK1A CMGC Kinase. How it is done: ERF_FR_ENZ_hDYRK1A is a biochemical, single-readout assay that uses extracted gene-proteins in a cell-free assay. Measurements were taken 0.5 hour after chemical dosing in a 96-well plate. See DYRK1A Human CMGC Kinase Enzymatic LANCE Assay [Km ATP], Cerep.ERF_FR_ENZ_hDYRK1A is an assay component calculated from the ERF_FR_ENZ_hDYRK1A assay. It is designed to measure enzyme activity using a type of enzyme reporter as detected by fluorescence intensity with LANCE technology.Data from the assay component ERF_FR_ENZ_hDYRK1A was analyzed at the assay endpoint, ERF_FR_ENZ_hDYRK1A, in the positive analysis fitting direction relative to DMSO as the negative control and baseline of activity. Using a type of enzyme reporter, loss-of-signal activity can be used to understand changes in enzymatic activity as they relate to gene DYRK1A. To generalize the intended target to other relatable targets, this assay endpoint is annotated to the kinase intended target family, where the subfamily is serine/threonine kinase.
DYRK1A (h) is incubated with 8 mM MOPS pH 7.0, 0.2 mM EDTA, 50 uM […], 10 mM MgAcetate and [gamma-33P]-ATP (specific activity and concentration as required). The reaction is initiated by the addition of the Mg/ATP mix. After incubation for 40 minutes at room temperature, the reaction is stopped by the addition of phosphoric acid to […] a concentration of 0.5%. […]
One may read the AC50 as the midpoint of the concentration-response curve, whichever way the signal moves. Turning to `O=C(/C=C/c1ccc(O)cc1)CC(=O)/C=C/c1ccc(O)cc1`, the AC50 was 128 nM (active).

Source of the values: PubChem BioAssay AID2284067 (EPA ToxCast).
